Records with an inconclusive call do not appear. Activity calls are given as the source filed them. Unless noted, calls come from the whole dose curve; as a rule, active = well fitted curve in the direction sought with a large enough effect in the repeat runs; inconclusive = weak or mixed curves; inactive = no such curve, though single readings can be large; an effect the other way counts as inactive or inconclusive.
Key:
[1] = qHTS assay for small molecule agonists of the p53 signaling pathway (AID 651631; calls by dose curve; note: nearly all actives have a fitted effect of over 15% in size)
In short: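 Read-out is beta-lactamase FRET fluorescence measured 2 h after substrate addition at room temperature, in HCT-116 cells with a p53 response element-driven reporter exposed to compounds for 16 h at 37 °C.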

[2] = qHTS assay for small molecules that induce genotoxicity in human embryonic kidney cells expressing luciferase-tagged ATAD5 (AID 651632); note: nearly all actives have a fitted effect of over 15% in size
In short: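 Genotoxicity read-out via ATAD5-luciferase: HEK293T cells, 16 hr compound incubation at 37C, Amplite detection.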

[3] = qHTS assay for small molecule agonists of the p53 signaling pathway - cell viability (AID 651633; calls by dose curve;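 note: p53RE-bla HCT reporter cells with a stable beta-lactamase p53 reporter; nearly all actives have a fitted effect of over 30% in size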)
In short: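 p53RE-bla cells were treated with compound for 16 hours at 37 C. Cytotoxicity was then measured as CellTiter-Glo luminescence after 30 min at room temperature.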

[4] = qHTS assay for small molecules that induce genotoxicity in human embryonic kidney cells expressing luciferase-tagged ATAD5 - cell viability (AID 651634; calls by dose curve; note: nearly all actives have a fitted effect of over 25% in size)
In short: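 Live-cell protease activity (CellTiter-Fluor, fluorescence) indicates viability. HEK293T cells with luciferase-tagged ATAD5; 15.5 hr compound treatment at 37C.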

[5] = qHTS assay for small molecule disruptors of the mitochondrial membrane potential - cell viability (AID 720634; calls by dose curve;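 note: human HepG2 liver cancer cells; nearly all actives have a fitted effect of over 20% in size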)
In short: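 Human hepatoma HepG2 cells were treated for 1 hr with test chemicals, then given m-MPI dye and CellTiter-Glo. Cell viability reflects luminescence proportional to cellular ATP.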

[6] = qHTS assay for small molecule disruptors of the mitochondrial membrane potential (AID 720635)
In short: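 HepG2 cells exposed to compound 1 hr at 37C, then Mito-MPS dye 30 min. Ratio read of aggregate (540/590 nm) versus monomer (490/535 nm) fluorescence.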

[7] = qHTS assay to test for compound auto fluorescence at 590 nm (red) in HepG2 cells (AID 720674)
In short: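 HepG2 cells, 2,000 per well in MEM with 10% FBS, attached overnight at 37 C, then got 23 nL compound or DMSO. After 1 hr at 37 C, 5% CO2, red fluorescence was read at 540/590 nm against Rose Bengal sodium as reference.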

[8] = qHTS assay to test for compound auto fluorescence at 535 nm (green) in HepG2 cells (AID 720675)
[9] = qHTS assay to test for compound auto fluorescence at 460 nm (blue) in HEK293 cells (AID 720678)
In short: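 Cells were seeded and left to adhere for 4-5 hr at 37C. Compounds were then pin-transferred. After an overnight incubation at 37C under 5% CO2, intrinsic fluorescence at 405/460 nm was measured and referenced to triamterene.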

[10] = qHTS assay to test for compound auto fluorescence at 590 nm (red) in HEK293 cells (AID 720679)
In short: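 Each well held 2,000 HEK293 cells in medium containing 10% dialyzed FBS. Following 4-5 hr attachment at 37C, 23 nL test compound or DMSO was added; plates sat overnight, and red fluorescence (540/590nm) was recorded.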

[11] = qHTS assay to test for compound auto fluorescence at 535 nm (green) in HEK293 cells (AID 720680)
[12] = qHTS assay to test for compound auto fluorescence at 460 nm (blue) in HEK293 cell free culture (AID 720681)
In short: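 Compounds were added to cell-free DMEM with 10% FBS and fluorescence read directly. The blue channel used 405 nm excitation and 460 nm emission, with triamterene as the reference fluorophore.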

[13] = qHTS assay to test for compound auto fluorescence at 535 nm (green) in HEK293 cell free culture (AID 720682)
In short: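 Fluorescein serves as the green reference fluorophore; each compound's intrinsic emission at 535 nm (excitation 485 nm) is reported as an equivalent amount of that dye, measured in serum-containing DMEM without cells.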

[14] = qHTS assay to test for compound auto fluorescence at 590 nm (red) in HEK293 cell free culture (AID 720683)
In short: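 Cell-free wells of DMEM with 10% FBS received compound, and intrinsic fluorescence was read at excitation/emission 540/590 nm. Values expressed as equivalence to Rose Bengal sodium.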

[15] = qHTS assay to test for compound auto fluorescence at 590 nm (red) in HepG2 cell free culture (AID 720684)
In short: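 Compound was pinned into wells holding MEM with 10% FBS and no cells, and red fluorescence was read at Ex/Em 540/590 nm. Signal is expressed as auto fluorescence equivalency relative to Rose Bengal sodium.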

[16] = qHTS assay to test for compound auto fluorescence at 460 nm (blue) in HepG2 cell free culture (AID 720685)
In short: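 Compound (23 nL) or DMSO pinned into cell-free MEM with 10% FBS; blue fluorescence read at 405/460 nm excitation/emission, expressed as auto-fluorescence equivalency to triamterene.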

[17] = qHTS assay to test for compound auto fluorescence at 535 nm (green) in HepG2 cell free culture (AID 720686)
[18] = qHTS assay to test for compound auto fluorescence at 460 nm (blue) in HepG2 cells (AID 720687)
In short: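 HepG2 cells in MEM with 10% FBS, attached overnight at 37 C, were exposed to compound or DMSO for 1 hr at 37 C, 5% CO2. Blue fluorescence was read at 405/460 nm, with triamterene as reference fluorophore.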

[19] = molecular target: Glucocorticoid receptor (Homo sapiens) (UniProt P04150); assay: qHTS assay to identify small molecule agonists of the glucocorticoid receptor (GR) signaling pathway (AID 720691; active = well fitted activation curve with a large enough effect in the signal ratio in the repeat runs, not every such curve was filed as active; the % refers to the signal ratio); settings: GR-bla HeLa, beta-lactamase reporter ratio, 18 h; activation: at 62.4 µM (top of the series)
Glucocorticoid receptor (Homo sapiens), sequence (P04150 whole entry, looked up): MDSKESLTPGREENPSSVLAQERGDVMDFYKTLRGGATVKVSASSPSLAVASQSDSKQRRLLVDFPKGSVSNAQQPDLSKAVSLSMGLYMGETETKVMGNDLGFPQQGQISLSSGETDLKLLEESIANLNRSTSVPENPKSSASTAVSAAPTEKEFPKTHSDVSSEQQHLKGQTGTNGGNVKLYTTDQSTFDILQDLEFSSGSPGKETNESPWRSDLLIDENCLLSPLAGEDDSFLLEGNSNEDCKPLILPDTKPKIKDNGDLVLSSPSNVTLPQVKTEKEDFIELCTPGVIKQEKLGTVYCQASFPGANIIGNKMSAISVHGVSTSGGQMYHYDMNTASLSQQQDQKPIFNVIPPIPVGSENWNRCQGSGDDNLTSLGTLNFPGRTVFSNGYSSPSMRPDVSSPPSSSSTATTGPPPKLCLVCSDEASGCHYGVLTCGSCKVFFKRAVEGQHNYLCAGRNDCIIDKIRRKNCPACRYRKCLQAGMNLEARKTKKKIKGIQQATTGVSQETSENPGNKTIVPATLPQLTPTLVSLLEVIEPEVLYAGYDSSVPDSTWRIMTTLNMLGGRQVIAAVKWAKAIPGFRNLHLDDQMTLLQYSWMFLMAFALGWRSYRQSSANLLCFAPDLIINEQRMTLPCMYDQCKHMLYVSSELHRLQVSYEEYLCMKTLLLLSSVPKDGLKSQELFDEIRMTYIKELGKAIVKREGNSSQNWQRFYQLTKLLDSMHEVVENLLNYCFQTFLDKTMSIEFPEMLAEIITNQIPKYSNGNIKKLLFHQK
In short: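 Beta-lactamase reporter activity, read as fluorescence intensity, was measured in GR-bla HeLa cells exposed to compounds for 18 h at 37 C and then loaded with LiveBLAzer B/G FRET substrate for 2 h at room temperature.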

[20] = molecular target: Glucocorticoid receptor (Homo sapiens) (UniProt P04150); assay: qHTS assay to identify small molecule antagonists of the glucocorticoid receptor (GR) signaling pathway (AID 720692; active = well fitted inhibition curve with a large enough effect in the signal ratio in the repeat runs, not every such curve was filed as active; the % refers to the signal ratio)
In short: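 Fluorescence from cleaved LiveBLAzer B/G FRET substrate reports GRE-driven beta-lactamase in HeLa cells; compounds are tested against 5 nM dexamethasone (final) over 18 h at 37 C, substrate incubation 2 h at room temperature.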

Measured: Potency

NC(=O)C1c2ccccc2CCc2ccccc21
inactive: all assays above

O=c1[nH]c(=O)n([C@H]2C[C@H](O)[C@@H](CO)O2)cc1/C=C/Br
inactive: all assays above

C[C@@H]1O[C@@H]1P(=O)(O)O
inactive: all assays above

NC(N)=NCc1cccc(I)c1
inactive: all assays above

CCOc1ccc(S(=O)(=O)O)c2cccnc12
inactive: all assays above

O=C1C2CC3CC1CC(O)(C3)C2
inactive: all assays above

C[N+]1(CCCCC[N+]2(C)CCCC2)CCCC1
inactive: all assays above

NC(N)=NCC1COC2(CCCCC2)O1 (stereo unspecified)
inactive: all assays above

C1CCc2nnnn2CC1
not listed: [17] | [19] | [20]
inactive: all other assays above

C[C@H](O)CN(C)C
not listed: [17] | [19] | [20]
inactive: all other assays above

CCN1CCCC1CNC(=O)c1cc(S(=O)(=O)CC)ccc1OC (stereo unspecified)
inactive: all assays above

Cc1cccc(C)c1NC(=O)C1CCCCN1C (stereo unspecified)
inactive: all assays above

CC(C)C[C@@H](NC(=O)[C@@H](O)[C@H](N)Cc1ccccc1)C(=O)O
not listed: [17] | [19] | [20]
inactive: all other assays above

Reference: PubChem BioAssay (Tox21)
